One may read the AC50 as the concentration giving half of the maximal activity seen.

Test [1] concerns the target Retinoic acid receptor alpha (Homo sapiens) (UniProt P10276). The test can be described thus: ATG_DR5_RAR_CIS: Attagene CIS-FACTORIAL HepG2 Assay for human Retinoic Acid Receptor Alpha (RARE), DR5 submotif (AID 2282934; active means hit-call score of the fitted dose curve at least 0.9, where 1 is the maximum; inactive means score below 0.9). Particulars: HepG2 Attagene cis-factorial RARE DR5 reporter, mRNA; actives raise or lower the signal. In a few lines: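 HepG2 cells transiently transfected with multiplexed reporter units under cis (DR5 RARE) promoters, so endogenous transcription factor activity is measured. After 24 h compound exposure, reporter mRNA is quantified by RT-PCR with fluorescent labelling and capillary electrophoresis; bidirectional fitting versus DMSO.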

The nature of test [2]: ATG_GRE_CIS: Attagene CIS-FACTORIAL HepG2 Assay for human Glucocorticoid Response Elements (GRE) (AID 2282947; active means hit-call score of the fitted dose curve at least 0.9, where 1 is the maximum; inactive means score below 0.9). Particulars: HepG2 GRE cis-reporter, Attagene multiplex mRNA; actives raise or lower the signal. In a few lines:
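Following 24 h chemical exposure of transiently transfected HepG2 cells, total RNA was reverse-transcribed and reporter cDNA amplified, fluorescently labelled and sized by capillary electrophoresis. Signal gain or loss was fitted relative to DMSO vehicle.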

The target of test [3] is Hepatocyte nuclear factor 6 (Homo sapiens) (UniProt Q9UBC0). The test can be described thus: ATG_HNF6_CIS: Attagene CIS-FACTORIAL HepG2 Assay for human Hepatocyte Nuclear Factor 6 (HNF6) (AID 2282952; active means hit-call score of the fitted dose curve at least 0.9, where 1 is the maximum; inactive means score below 0.9). To be noted: HepG2 Attagene cis-factorial HNF6 reporter transcription; actives raise or lower the signal. The gist of the method: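 Reporter mRNA induction or loss in HepG2 after 24 h exposure; transient cis-MRTU transfection; fragments quantified by capillary electrophoresis; bidirectional analysis, DMSO as negative control.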

Test [4] is described as follows: ATG_MRE_CIS: Attagene CIS-FACTORIAL HepG2 Assay for human Metal Responsive Element (MRE) (AID 2282954; active means hit-call score of the fitted dose curve at least 0.9, where 1 is the maximum; inactive means score below 0.9). Particulars: HepG2 MRE cis-reporter transcription, Attagene multiplex; actives raise or lower the signal. In a few lines:
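Step one: transfect HepG2 with cis-regulated reporter units. Step two: dose 24 h. Step three: isolate RNA, RT-PCR, 6-FAM label, HpaI digest, capillary electrophoresis. Fit bidirectionally to DMSO.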

Test [5] can be described thus: ATG_TGFb_CIS: Attagene CIS-FACTORIAL HepG2 Assay for human Transforming Growth Factor (TGF) (AID 2282967; active means hit-call score of the fitted dose curve at least 0.9, where 1 is the maximum; inactive means score below 0.9). To be noted: HepG2 Attagene CIS TGFb reporter, mRNA transcription; actives raise or lower the signal. In a few lines:
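Bidirectional fitting relative to DMSO gave the endpoint. Underlying data: reporter mRNA from HepG2 cells carrying transiently transfected cis-regulated reporter constructs, harvested 24 h after dosing and analyzed by RT-PCR and capillary electrophoresis.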

In test [6] the target is Hepatocyte nuclear factor 4-alpha (Homo sapiens) (UniProt P41235). The test can be described thus: ATG_HNF4a_TRANS: Attagene TRANS-FACTORIAL HepG2 Assay for human Hepatocyte Nuclear Factor 4 alpha (HNF4a) (AID 2282982). Particulars: HepG2 HNF4a transactivation reporter, mRNA readout. The gist of the method: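 Cells used were human HepG2, transiently carrying GAL4-UAS reporter units read out against exogenous NR-GAL4 chimeras. Reporter transcript levels after 24 h dosing were quantified by fluorescent RT-PCR and capillary electrophoresis.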

The nature of test [7]: ATG_M_06_TRANS: Attagene TRANS-FACTORIAL HepG2 Assay for M06 Transcription Factor (Internal Marker) (AID 2282983). Particulars: HepG2 Attagene TRANS M06 internal marker reporter. In a few lines: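 Measured by capillary electrophoresis of fluorescently labelled RT-PCR products, this endpoint reflects reporter mRNA in HepG2 cells harbouring exogenous NR-GAL4 reporter constructs after 24 h exposure, with DMSO as baseline.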

A short description of test [8]: ATG_M_32_TRANS: Attagene TRANS-FACTORIAL HepG2 Assay for M32 Transcription Factor (Internal Marker) (AID 2282984).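 Further: transcript level of a background control reporter unit measured by RT-PCR and capillary electrophoresis.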 Particulars: HepG2 Attagene TRANS M32 internal marker reporter. The gist of the method:
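Human hepatoma HepG2, transient MRTU transfection, 24 h treatment. RNA → RT-PCR → fluorescent primer extension → HpaI digest (2 h, 37 C) → CE. Positive-direction fit vs DMSO.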

Test [9] can be described thus: ATG_NF_kB_CIS: Attagene CIS-FACTORIAL HepG2 Assay for human Nuclear Factor Kappa B (NF-kB) (AID 2282991; active means hit-call score of the fitted dose curve at least 0.9, where 1 is the maximum; inactive means score below 0.9). Particulars: HepG2 Attagene cis-factorial NF-kB reporter mRNA; actives raise or lower the signal. In a few lines:
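HepG2, transient multi-reporter transfection, cis promoter elements (endogenous TFs). 24 h exposure. Total RNA → RT → PCR → 6-FAM label → HpaI → CE. Gain/loss vs DMSO.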

The target of test [10] is Retinoic acid receptor RXR-alpha (Homo sapiens) (UniProt P19793). The test is described as follows: ATG_RXRa_TRANS: Attagene TRANS-FACTORIAL HepG2 Assay for human Retinoid X Receptor alpha (RXRa) (AID 2283012). In a few lines:
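HepG2 cells transiently transfected with GAL4-UAS reporter units and chimeric RXRa-Gal4 protein, treated 24 h. Reporter mRNA measured by RT-PCR, fluorescent labelling, HpaI digestion and capillary electrophoresis. Induction fitted against DMSO.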

A short description of test [11]: ATG_M_19_CIS: Attagene CIS-FACTORIAL HepG2 Assay for M19 Transcription Factor (Internal Marker) (AID 2282939; active means hit-call score of the fitted dose curve at least 0.9, where 1 is the maximum; inactive means score below 0.9). To be noted: HepG2 Attagene CIS-FACTORIAL M19 internal marker reporter; actives raise or lower the signal. The gist of the method: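 Signals come from fluorescence of labelled reporter-specific PCR fragments resolved by capillary electrophoresis, following 24 h treatment of HepG2 cells transfected with cis-promoter reporter units; activity was fitted in both directions relative to DMSO.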

Test [12] is described as follows: ATG_PBREM_CIS: Attagene CIS-FACTORIAL HepG2 Assay for human Phenobarbital-responsive Enhancer Module (PBREM) (AID 2282955; active means hit-call score of the fitted dose curve at least 0.9, where 1 is the maximum; inactive means score below 0.9). To be noted: HepG2 PBREM cis-reporter, Attagene multiplexed transcription; actives raise or lower the signal. In a few lines: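 After a 24 h incubation with test chemical, transfected HepG2 cells yield total RNA; reporter-specific RT-PCR products are fluorescently labelled, HpaI-digested and resolved by capillary electrophoresis against ROX size standards.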

The target of test [13] is X-box-binding protein 1 (Homo sapiens) (UniProt P17861). The test can be described thus: ATG_Xbp1_CIS: Attagene CIS-FACTORIAL HepG2 Assay for human X-box Binding Protein 1 (XBP1) (AID 2282972; active means hit-call score of the fitted dose curve at least 0.9, where 1 is the maximum; inactive means score below 0.9). To be noted: HepG2 XBP1 cis-element reporter, Attagene multiplex; actives raise or lower the signal. In a few lines:
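Fluorescence-labelled cDNA fragments from reporter transcripts, separated by capillary electrophoresis, give the signal. Source: HepG2 cells transfected with promoter-driven reporter units, harvested 24 h post-dose. DMSO served as reference for bidirectional curve fitting.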

Test [14] addresses human Retinoid X Receptor beta (RXRb), RXRB (gene 6257) (UniProt P28702). The test is described as follows: ATG_RXRb_TRANS: Attagene TRANS-FACTORIAL HepG2 Assay for human Retinoid X Receptor beta (RXRb) (AID 2283013). The gist of the method:
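HepG2 cells were transiently transfected with multiplexed GAL4-UAS reporters and a chimeric RXRb-Gal4 construct, then exposed for 24 h. Reporter mRNA was quantified by RT-PCR, FAM labeling, HpaI digestion and capillary electrophoresis; gain of signal was scored against DMSO.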

Test [15] has as its target Cellular tumor antigen p53 (Homo sapiens) (UniProt P04637). The test is described as follows: TOX21_p53_BLA_p2_ratio: Tox21 HCT-116 p53 Agonism Beta-lactamase Assay, Ratio, Phase 2 (AID 2283592). The gist of the method:
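An inducible beta-lactamase reporter in HCT116 cells signals p53 pathway activation. After 16 h chemical exposure at 37C, cells load CCF4-AM substrate for 2 h at room temperature; activity is the cleaved/uncleaved emission ratio relative to DMSO.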

For test [16] the target is unchanged. The test can be described thus: TOX21_p53_BLA_p3_ratio: Tox21 HCT-116 p53 Agonism Beta-lactamase Assay, Ratio, Phase 3 (AID 2283596). In a few lines: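 HCT116 p53-bla cells (4000/well) given compound in DMSO (217-fold dilution) after 5 h, incubated 16 h at 37C. CCF4-AM substrate 2 h at room temperature; 460/530 nm emission ratio, gain fitted against DMSO.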

The target is the same in test [17]. The test is described as follows: TOX21_p53_BLA_p5_ratio: Tox21 HCT-116 p53 Agonism Beta-lactamase Assay, Ratio, Phase 5 (AID 2283599). The gist of the method:
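HCT-116 cells carrying a p53-inducible beta-lactamase reporter were seeded at 4000 cells/well and dosed after 5 h with compound in DMSO (217-fold dilution). After 16 h at 37C, CCF4-AM substrate was added for 2 h, and the 460/530 nm emission ratio was scored as gain-of-signal versus DMSO.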

Test [18] in a line: TOX21_p53_BLA_p5_viability: Viability Assessment in the Tox21 HCT-116 p53 Agonism Beta-lactamase Assay, Phase 5 (AID 2283600). The gist of the method:
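Counter-readout for cytotoxicity: ATP-dependent luminescence from CellTiter-Glo, read in the beta-lactamase wells after 30 min at RT, following a 16 h compound exposure at 37C.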

The nature of test [19]: TOX21_p53_BLA_p2_viability: Viability Assessment in the Tox21 HCT-116 p53 Agonism Beta-lactamase Assay, Phase 2 (AID 2283591).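 Further: actives lower the ATP signal meaning cytotoxicity.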 The gist of the method:
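HCT-116 p53-bla cells (4000/well) rested 5 h at 37C, then received compounds in DMSO (217-fold dilution) for 16 h at 37C, 5% CO2. After the CCF4 read, CellTiter-Glo was added; ATP luminescence was read after 30 min at room temperature.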

In test [20] the target is Cellular tumor antigen p53 (Homo sapiens) (UniProt P04637). The test is described as follows: TOX21_p53_BLA_p4_ratio: Tox21 HCT-116 p53 Agonism Beta-lactamase Assay, Ratio, Phase 4 (AID 2283601). The gist of the method:
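HCT116 cells carrying an inducible beta-lactamase reporter were plated at 4000 cells/well, rested 5 h, then exposed to compounds in DMSO (217-fold dilution) for 16 h at 37C. CCF4-AM substrate was loaded 2 h at room temperature; 460/530 nm emission ratio scored gain-of-signal versus DMSO.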

Molecules are shown by their SMILES. Inconclusive results are not listed. Activity calls are given as the source filed them. How the source made its calls, unless noted: active means hit-call score of the fitted dose curve at least 0.9, where 1 is the maximum; inconclusive means response in the unintended direction; inactive means score below 0.9.

Chain of Hepatocyte nuclear factor 6 (Homo sapiens) (Q9UBC0 whole entry, looked up, the tested form may be a part): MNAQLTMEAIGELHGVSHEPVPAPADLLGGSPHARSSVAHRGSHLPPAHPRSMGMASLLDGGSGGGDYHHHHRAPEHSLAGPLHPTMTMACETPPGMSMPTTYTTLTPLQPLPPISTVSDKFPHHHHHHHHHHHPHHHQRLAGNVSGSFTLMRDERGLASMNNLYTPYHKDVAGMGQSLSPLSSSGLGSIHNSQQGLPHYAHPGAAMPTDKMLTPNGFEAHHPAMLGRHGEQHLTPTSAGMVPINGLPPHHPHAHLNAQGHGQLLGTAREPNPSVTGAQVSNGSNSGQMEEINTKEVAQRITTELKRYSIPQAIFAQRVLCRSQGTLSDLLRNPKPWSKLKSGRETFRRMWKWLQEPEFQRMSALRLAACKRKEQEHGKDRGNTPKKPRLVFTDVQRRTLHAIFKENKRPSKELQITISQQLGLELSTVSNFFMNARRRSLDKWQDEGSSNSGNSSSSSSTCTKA
Chain of Cellular tumor antigen p53 (Homo sapiens) (P04637 whole entry, looked up): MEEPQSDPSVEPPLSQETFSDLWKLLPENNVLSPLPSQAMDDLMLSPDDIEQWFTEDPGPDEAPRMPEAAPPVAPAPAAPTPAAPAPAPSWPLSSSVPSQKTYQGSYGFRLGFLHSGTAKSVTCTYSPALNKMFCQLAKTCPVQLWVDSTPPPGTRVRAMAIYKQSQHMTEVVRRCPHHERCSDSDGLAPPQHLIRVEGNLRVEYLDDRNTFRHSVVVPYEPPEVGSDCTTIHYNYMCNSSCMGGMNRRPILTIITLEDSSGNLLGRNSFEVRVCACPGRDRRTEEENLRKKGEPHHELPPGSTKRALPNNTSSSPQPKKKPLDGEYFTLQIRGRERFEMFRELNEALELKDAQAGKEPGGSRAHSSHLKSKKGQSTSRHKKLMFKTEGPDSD
Chain of Hepatocyte nuclear factor 4-alpha (Homo sapiens) (P41235 whole entry, looked up, the tested form may be a part): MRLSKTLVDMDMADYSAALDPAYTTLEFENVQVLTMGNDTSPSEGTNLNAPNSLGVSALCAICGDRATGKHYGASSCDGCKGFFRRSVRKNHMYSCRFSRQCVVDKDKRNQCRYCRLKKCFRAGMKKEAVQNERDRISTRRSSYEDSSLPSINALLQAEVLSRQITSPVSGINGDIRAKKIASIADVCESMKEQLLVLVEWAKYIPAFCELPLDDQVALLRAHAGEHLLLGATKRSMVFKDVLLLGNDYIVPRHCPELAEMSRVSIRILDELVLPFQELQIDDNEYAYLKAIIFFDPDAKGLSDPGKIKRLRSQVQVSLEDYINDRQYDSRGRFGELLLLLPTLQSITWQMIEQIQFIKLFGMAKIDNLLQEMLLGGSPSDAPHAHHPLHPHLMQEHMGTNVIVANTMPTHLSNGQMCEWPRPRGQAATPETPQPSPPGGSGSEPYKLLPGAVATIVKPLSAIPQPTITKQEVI
Chain of human Retinoid X Receptor beta (RXRb), RXRB (gene 6257) (P28702 whole entry, looked up, the tested form may be a part): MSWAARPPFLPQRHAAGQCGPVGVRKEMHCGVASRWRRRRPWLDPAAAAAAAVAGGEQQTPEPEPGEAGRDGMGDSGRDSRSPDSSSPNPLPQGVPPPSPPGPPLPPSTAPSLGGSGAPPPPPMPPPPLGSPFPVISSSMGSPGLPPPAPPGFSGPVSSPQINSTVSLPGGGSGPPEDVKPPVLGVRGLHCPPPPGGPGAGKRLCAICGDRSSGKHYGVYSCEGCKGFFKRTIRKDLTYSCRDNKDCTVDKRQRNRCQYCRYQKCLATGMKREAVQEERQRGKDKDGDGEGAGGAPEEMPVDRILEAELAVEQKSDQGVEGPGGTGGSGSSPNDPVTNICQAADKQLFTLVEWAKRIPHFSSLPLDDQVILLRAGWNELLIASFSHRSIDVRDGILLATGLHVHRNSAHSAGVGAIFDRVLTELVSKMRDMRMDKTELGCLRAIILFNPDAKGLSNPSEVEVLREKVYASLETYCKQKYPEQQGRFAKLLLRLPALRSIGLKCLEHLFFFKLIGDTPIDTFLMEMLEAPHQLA
Chain of Retinoic acid receptor alpha (Homo sapiens) (P10276 whole entry, looked up): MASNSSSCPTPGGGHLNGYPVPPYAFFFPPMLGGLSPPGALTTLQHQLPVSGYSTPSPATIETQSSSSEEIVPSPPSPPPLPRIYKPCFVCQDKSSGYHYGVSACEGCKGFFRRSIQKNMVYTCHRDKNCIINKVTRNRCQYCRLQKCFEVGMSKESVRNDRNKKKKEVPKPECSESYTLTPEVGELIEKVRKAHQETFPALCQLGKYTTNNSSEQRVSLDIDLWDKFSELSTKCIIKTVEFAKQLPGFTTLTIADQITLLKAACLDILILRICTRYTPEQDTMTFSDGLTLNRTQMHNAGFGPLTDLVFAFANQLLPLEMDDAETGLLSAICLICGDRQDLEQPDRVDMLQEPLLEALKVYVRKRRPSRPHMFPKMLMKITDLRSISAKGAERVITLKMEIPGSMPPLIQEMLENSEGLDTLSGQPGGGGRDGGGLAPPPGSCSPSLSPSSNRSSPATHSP
Chain of X-box-binding protein 1 (Homo sapiens) (P17861 whole entry, looked up, the tested form may be a part): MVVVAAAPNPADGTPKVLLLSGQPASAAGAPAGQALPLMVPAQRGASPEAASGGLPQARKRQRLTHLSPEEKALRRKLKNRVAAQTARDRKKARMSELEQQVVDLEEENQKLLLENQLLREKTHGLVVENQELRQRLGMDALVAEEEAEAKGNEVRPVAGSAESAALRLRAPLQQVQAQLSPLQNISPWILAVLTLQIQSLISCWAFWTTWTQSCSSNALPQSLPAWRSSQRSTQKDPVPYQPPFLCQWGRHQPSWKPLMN
Chain of Retinoic acid receptor RXR-alpha (Homo sapiens) (P19793 whole entry, looked up, the tested form may be a part): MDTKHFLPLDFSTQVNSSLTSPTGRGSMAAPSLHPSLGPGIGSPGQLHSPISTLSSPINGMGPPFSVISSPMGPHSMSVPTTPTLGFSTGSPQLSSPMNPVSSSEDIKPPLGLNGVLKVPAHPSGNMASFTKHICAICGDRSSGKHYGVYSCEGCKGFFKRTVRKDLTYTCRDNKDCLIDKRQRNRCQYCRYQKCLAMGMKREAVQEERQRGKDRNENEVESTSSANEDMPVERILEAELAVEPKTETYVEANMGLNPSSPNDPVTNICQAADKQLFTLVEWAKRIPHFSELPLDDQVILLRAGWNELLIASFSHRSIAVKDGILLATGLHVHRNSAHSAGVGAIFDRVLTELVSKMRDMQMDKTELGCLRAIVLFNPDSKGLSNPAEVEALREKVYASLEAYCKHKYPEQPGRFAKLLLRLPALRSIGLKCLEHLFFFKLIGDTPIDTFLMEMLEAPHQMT

Consider `CC=CC(=O)O`, for which the outcome in test [1], in test [2], in [3], in test [4], in test [5] and in test [6] was inactive. The outcome in test [7], in test [8], in test [9] and in test [10] was inactive.

Regarding `CNC(=C[N+](=O)[O-])NCCSCc1csc(CN(C)C)n1`, the molecule was classed as inactive in test [11], in test [2], in test [3], in test [4], in test [12] and in [13]. Besides, the result in test [6], in test [8], in test [9], in test [14], in test [15] and in [16] was inactive. For the same molecule, the result in test [17] and in [18] was inactive.

Turning to `C=CCOCC(CC)(CO)COCC=C`, the result in test [1], in test [2], in test [3], in test [4], in [12] and in test [5] was inactive. The outcome in [13], in test [7], in test [9], in test [14], in [19] and in test [15] was inactive. Besides, the outcome in test [16] and in [18] was inactive.

For the molecule `Cc1ccccc1S(=O)(=O)O`, the molecule was classed as inactive in [1], in [4], in [13], in test [6], in test [7] and in test [10]. Moreover, the molecule was called inactive in test [19], in test [16], in [18] and in test [20].

Take `C=C(C)C(=O)OCC1CCCO1` (configuration not stated): the call in test [1], in test [2], in test [12], in [6], in test [7] and in [8] was inactive. Also, the molecule was called inactive in [10], in [14], in [19], in [17], in [18] and in test [20].

Turning to `CCCCOC(=O)COc1ccc(Cl)cc1Cl`, the molecule was called inactive in test [1], in test [4], in test [12], in test [13], in test [6] and in test [8]. Besides, the call in [9], in test [14], in test [19], in test [15], in test [16] and in [17] was inactive. The result in [18] and in test [20] was inactive.

As to `OCCc1ccccn1`, the molecule was classed as inactive in test [11], in test [2], in test [3], in test [4], in test [12] and in test [5]. The result in test [13], in [6], in test [10], in test [19], in [15] and in test [18] was inactive. The result in test [20] was inactive.

On to `CCOc1ccc2c(c1)C(C)CC(C)(C)N2` (configuration not stated), for which the result in [1], in test [2], in [4], in [12], in test [13] and in test [7] was inactive. For the same molecule, in test [9], the outcome was inactive. In test [14], the AC50 was 37.7 µM (active).

Take `C=CN1CCCCCC1=O`: the call in test [11], in test [2], in [3], in test [5], in test [10] and in [14] was inactive. Also, the call in [19], in [15], in [16], in test [17] and in [20] was inactive.

Consider `CCCCCCCCCC/C=C/C1CC(=O)OC1=O` (configuration not stated), for which the outcome in [11], in test [2], in test [3], in [12], in [7] and in test [8] was inactive. Also, the call in [9], in test [10], in test [14], in test [19], in test [15] and in [16] was inactive. Moreover, the outcome in test [17], in test [18] and in test [20] was inactive. Besides, the AC50 in [5] was 100 µM (active).

`CCO[Si](OCC)(OCC)c1ccccc1`: the result in [11], in test [2], in [3], in [4], in test [5] and in test [13] was inactive. Also, the molecule was called inactive in test [7], in test [8], in [10], in test [14], in test [19] and in test [16]. Also, the result in [17], in test [18] and in test [20] was inactive.

Values taken from PubChem BioAssay (EPA / NIEHS).
